The record followed here is ChEMBL document CHEMBL1961873, “Compounds: GSK PKIS; Assays: Nanosyn kinase panel” (2012).

Experiment [1] concerns the target MAP/microtubule affinity-regulating kinase 3 (Homo sapiens) (UniProt P27448). Conditions: at 1 µM.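 Note: reported values are averaged percent inhibition of MARK3.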
Experiment [2] addresses T1, MAP/microtubule affinity-regulating kinase 4 (Homo sapiens) (UniProt Q96L34).
T1 sequence (whole entry): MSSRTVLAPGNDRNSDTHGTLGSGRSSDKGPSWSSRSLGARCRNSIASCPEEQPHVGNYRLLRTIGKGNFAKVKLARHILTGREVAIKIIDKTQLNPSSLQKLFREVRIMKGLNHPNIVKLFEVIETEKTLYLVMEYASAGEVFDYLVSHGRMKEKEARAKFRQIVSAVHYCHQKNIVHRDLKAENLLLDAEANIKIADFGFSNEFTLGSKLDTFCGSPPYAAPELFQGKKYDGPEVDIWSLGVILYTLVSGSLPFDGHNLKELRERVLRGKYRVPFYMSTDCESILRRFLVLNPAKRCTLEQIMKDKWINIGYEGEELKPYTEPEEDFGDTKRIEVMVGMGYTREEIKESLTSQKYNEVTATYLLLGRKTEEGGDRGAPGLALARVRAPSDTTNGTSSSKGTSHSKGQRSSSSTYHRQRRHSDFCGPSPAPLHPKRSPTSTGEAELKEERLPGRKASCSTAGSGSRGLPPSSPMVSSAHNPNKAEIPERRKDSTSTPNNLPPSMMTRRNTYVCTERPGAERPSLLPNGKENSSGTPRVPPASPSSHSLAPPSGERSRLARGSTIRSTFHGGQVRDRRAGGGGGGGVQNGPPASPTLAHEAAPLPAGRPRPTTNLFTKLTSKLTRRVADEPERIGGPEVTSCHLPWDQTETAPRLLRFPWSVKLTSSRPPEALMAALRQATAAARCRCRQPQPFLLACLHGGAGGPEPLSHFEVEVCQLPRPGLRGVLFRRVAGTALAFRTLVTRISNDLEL
Conditions: at 0.1 µM.

For experiment [3], the target named is T1, MAP/microtubule affinity-regulating kinase 4 (Homo sapiens). Conditions: at 1 µM.
Experiment [4] has as its target Maternal embryonic leucine zipper kinase (Homo sapiens) (UniProt Q14680). Conditions: at 0.1 µM.
The target is the same in experiment [5]. Conditions: at 1 µM.
Experiment [6] has as its target MAP kinase-interacting serine/threonine-protein kinase 1 (Homo sapiens) (UniProt Q9BUB5). Conditions: at 0.1 µM.
Experiment [7] shares this target. Conditions: at 1 µM.
For experiment [8], the target named is MAP kinase-interacting serine/threonine-protein kinase 2 (Homo sapiens) (UniProt Q9HBH9). Conditions: at 0.1 µM.
Experiment [9] shares this target. Conditions: at 1 µM.
The target in experiment [10] is Serine/threonine-protein kinase MARK2 (Homo sapiens) (UniProt Q7KZI7). Conditions: at 0.1 µM.
For experiment [11] the target is unchanged. Conditions: at 1 µM.
In experiment [12] the target is PAS domain-containing serine/threonine-protein kinase (Homo sapiens) (UniProt Q96RG2). Conditions: at 0.1 µM.
Experiment [13] has the same target. Conditions: at 1 µM.
Experiment [14] concerns the target Phosphorylase b kinase gamma catalytic chain, skeletal muscle/heart isoform (Homo sapiens) (UniProt Q16816). Conditions: at 0.1 µM.
Experiment [15] shares this target. Conditions: at 1 µM.
Experiment [16] has as its target T2, Phosphorylase b kinase gamma catalytic chain, liver/testis isoform (Homo sapiens) (UniProt P15735).
T2 sequence (whole entry): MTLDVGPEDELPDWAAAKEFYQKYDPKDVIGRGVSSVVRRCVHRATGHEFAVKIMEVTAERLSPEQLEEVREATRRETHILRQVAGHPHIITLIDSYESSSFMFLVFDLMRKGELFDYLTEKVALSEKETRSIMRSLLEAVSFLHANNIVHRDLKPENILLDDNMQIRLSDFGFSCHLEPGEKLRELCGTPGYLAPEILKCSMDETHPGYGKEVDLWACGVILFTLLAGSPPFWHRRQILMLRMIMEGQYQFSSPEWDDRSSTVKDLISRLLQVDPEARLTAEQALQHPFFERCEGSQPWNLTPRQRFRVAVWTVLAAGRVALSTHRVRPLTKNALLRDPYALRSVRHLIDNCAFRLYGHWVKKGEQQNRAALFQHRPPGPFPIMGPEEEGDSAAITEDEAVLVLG
Conditions: at 0.1 µM.

Experiment [17] has as its target T2, Phosphorylase b kinase gamma catalytic chain, liver/testis isoform (Homo sapiens). Conditions: at 1 µM.
The target in experiment [18] is Serine/threonine-protein kinase pim-1 (Homo sapiens) (UniProt P11309). Conditions: at 0.1 µM.
Experiment [19] has the same target. Conditions: at 1 µM.
For experiment [20], the target named is Serine/threonine-protein kinase pim-2 (Homo sapiens) (UniProt Q9P1W9). Conditions: at 0.1 µM.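 Note: reported value is the mean percent inhibition of PIM2, measured in the GSK PKIS kinase inhibitor set screen.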
Serine/threonine-protein kinase pim-2 (Homo sapiens), sequence (Q9P1W9 whole entry, looked up): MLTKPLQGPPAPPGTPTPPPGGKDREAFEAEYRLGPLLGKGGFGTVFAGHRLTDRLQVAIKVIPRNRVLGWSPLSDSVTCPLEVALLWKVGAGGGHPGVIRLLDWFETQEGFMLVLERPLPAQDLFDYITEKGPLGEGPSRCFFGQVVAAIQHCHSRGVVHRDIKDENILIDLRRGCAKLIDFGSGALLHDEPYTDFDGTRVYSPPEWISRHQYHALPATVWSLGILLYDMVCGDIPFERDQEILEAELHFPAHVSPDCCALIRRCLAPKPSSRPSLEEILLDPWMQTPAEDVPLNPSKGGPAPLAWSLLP

MAP/microtubule affinity-regulating kinase 3 (Homo sapiens), sequence (P27448 whole entry, looked up): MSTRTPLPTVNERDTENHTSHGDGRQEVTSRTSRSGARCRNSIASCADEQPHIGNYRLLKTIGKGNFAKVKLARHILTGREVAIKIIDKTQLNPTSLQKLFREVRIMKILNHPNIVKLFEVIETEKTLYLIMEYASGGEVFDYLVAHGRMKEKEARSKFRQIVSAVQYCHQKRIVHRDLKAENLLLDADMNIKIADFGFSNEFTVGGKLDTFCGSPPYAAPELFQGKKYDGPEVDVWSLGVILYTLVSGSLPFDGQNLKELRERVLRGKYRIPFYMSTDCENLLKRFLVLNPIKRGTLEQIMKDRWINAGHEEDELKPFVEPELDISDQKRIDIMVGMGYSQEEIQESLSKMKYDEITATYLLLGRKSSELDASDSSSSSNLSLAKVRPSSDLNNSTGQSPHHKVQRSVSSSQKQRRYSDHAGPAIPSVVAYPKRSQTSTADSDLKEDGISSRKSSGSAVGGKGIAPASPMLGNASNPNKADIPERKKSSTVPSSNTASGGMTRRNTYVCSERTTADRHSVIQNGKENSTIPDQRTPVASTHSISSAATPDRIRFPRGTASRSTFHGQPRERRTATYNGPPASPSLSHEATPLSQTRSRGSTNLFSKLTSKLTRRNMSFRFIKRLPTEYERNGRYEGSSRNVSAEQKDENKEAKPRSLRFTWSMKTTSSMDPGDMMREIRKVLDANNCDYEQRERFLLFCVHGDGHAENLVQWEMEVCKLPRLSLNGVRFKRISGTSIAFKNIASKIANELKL
Phosphorylase b kinase gamma catalytic chain, skeletal muscle/heart isoform (Homo sapiens), sequence (Q16816 whole entry, looked up, canonical isoform): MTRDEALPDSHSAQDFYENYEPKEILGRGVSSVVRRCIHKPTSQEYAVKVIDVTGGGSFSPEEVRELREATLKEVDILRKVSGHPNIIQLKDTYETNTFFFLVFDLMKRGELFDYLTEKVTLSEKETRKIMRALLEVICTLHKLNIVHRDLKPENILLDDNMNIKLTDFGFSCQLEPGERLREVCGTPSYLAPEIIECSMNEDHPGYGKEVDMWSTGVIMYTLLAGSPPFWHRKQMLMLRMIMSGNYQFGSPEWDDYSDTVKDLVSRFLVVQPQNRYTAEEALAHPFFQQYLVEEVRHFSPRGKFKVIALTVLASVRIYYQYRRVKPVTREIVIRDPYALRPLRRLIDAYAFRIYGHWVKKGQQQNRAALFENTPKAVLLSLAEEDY
PAS domain-containing serine/threonine-protein kinase (Homo sapiens), sequence (Q96RG2 whole entry, the tested form may be a part): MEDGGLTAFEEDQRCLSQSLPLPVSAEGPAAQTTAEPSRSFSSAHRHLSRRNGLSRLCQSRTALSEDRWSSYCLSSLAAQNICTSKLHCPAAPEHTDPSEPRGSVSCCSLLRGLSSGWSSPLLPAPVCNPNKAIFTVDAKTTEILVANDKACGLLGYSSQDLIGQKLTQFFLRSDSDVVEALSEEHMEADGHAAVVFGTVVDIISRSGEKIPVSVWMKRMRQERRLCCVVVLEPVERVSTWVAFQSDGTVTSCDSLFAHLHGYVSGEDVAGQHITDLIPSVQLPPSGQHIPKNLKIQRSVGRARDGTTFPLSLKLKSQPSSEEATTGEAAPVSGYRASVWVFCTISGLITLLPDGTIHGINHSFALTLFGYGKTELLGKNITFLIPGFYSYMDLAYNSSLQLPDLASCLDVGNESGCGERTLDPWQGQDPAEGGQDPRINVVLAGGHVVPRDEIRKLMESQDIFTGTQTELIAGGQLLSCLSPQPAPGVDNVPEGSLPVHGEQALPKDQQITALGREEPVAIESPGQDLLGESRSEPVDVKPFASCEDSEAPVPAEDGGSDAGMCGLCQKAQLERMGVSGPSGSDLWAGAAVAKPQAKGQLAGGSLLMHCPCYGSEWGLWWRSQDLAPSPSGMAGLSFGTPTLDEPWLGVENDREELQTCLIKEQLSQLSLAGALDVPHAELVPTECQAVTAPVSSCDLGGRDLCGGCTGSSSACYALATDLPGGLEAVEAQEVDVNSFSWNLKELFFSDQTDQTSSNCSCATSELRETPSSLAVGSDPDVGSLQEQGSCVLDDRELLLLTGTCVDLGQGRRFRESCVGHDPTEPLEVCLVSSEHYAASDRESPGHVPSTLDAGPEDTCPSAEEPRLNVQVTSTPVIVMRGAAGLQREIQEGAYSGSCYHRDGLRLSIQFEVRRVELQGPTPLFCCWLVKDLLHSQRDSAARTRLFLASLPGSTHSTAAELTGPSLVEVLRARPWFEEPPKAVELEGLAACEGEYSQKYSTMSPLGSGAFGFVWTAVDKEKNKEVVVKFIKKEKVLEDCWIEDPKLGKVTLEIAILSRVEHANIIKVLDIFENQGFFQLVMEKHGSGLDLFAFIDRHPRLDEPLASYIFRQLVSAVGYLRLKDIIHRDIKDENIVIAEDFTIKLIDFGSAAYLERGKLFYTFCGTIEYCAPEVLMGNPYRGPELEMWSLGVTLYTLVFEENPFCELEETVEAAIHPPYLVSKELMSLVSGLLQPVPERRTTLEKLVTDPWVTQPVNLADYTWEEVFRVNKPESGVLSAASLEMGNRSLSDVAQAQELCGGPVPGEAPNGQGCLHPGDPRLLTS
MAP kinase-interacting serine/threonine-protein kinase 1 (Homo sapiens), sequence (Q9BUB5 whole entry, looked up): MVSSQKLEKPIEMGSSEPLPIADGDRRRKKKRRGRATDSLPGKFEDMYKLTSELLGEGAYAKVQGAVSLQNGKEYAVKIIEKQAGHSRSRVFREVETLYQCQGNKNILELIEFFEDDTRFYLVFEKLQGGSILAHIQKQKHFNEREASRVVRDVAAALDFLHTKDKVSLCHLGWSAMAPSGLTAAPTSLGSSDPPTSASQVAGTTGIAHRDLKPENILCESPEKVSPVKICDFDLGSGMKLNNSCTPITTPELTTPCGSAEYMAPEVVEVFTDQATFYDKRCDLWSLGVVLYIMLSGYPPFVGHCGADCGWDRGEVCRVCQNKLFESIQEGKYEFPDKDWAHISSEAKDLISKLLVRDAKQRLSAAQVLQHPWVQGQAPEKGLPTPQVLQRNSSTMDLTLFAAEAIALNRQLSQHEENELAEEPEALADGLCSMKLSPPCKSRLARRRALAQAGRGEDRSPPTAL
Maternal embryonic leucine zipper kinase (Homo sapiens), sequence (Q14680 whole entry, looked up): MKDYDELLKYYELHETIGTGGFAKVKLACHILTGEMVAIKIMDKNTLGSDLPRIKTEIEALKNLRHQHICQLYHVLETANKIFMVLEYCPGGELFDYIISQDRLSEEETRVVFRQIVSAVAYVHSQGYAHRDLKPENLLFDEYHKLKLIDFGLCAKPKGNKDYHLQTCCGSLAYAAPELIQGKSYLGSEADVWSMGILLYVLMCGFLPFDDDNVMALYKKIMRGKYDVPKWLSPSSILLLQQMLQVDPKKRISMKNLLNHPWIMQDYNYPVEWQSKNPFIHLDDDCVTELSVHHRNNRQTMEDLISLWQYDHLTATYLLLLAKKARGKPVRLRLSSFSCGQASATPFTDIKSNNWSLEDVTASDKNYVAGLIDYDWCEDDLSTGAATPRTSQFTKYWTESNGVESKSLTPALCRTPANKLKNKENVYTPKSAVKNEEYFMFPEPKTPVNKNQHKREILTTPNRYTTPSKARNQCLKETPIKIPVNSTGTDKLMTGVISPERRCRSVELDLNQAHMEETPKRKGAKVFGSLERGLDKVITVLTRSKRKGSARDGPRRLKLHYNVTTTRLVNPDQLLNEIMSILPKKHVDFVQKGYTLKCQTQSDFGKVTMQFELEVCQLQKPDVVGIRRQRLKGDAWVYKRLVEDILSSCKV
Serine/threonine-protein kinase pim-1 (Homo sapiens), sequence (P11309 whole entry, looked up): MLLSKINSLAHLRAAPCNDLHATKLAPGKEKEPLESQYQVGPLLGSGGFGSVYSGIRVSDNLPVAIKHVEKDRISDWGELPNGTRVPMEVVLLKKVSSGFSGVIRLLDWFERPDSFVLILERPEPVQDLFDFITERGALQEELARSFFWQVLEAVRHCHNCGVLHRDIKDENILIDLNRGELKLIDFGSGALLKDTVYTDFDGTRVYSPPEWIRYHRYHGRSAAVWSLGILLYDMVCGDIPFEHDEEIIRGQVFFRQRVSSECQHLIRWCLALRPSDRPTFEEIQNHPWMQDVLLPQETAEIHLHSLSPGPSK
Serine/threonine-protein kinase MARK2 (Homo sapiens), sequence (Q7KZI7 whole entry): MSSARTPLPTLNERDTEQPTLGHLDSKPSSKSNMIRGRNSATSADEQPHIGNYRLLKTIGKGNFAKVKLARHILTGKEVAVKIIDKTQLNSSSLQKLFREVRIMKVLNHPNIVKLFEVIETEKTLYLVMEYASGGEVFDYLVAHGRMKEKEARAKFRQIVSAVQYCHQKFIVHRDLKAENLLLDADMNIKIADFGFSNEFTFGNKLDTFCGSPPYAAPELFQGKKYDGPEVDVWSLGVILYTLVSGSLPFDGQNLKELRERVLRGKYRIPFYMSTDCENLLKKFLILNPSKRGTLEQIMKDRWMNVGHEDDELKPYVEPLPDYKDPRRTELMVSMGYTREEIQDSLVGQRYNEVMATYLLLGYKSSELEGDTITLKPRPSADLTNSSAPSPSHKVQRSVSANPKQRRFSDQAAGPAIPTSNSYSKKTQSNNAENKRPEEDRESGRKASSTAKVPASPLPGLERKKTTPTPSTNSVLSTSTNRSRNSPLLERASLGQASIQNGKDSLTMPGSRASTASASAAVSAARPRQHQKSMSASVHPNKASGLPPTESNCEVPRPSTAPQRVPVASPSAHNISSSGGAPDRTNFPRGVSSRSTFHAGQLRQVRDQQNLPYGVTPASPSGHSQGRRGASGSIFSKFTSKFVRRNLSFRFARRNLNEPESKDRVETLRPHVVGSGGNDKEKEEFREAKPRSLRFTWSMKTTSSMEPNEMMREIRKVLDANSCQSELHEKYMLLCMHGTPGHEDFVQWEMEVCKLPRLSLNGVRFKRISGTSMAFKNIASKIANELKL

For `CCOc1ccc2c(-c3ccnc(Nc4cc(OC)cc(C(F)(F)F)c4)n3)cnn2n1`, the inhibition (in general, the drop in the measured response relative to a control, in per cent) is -0.83% in [1]; -0.72% in [2]; 2.36% in [3]; 3.83% in experiment [4]; 10.3% in [5]; 4.65% in experiment [6]. For the same compound, the inhibition in experiment [7] was determined as 8.47%; in experiment [8], 2.3%; in experiment [9] it was 4.37%; in experiment [10], 0.85%; in [11] it was 1.23%; in [12], 0%. Moreover, the inhibition in experiment [13] stood at 0.64%; in experiment [14], 1.57%; in experiment [15] it was 0.94%; in experiment [16], 0.61%; in experiment [17], 0.99%; in experiment [18] it was 0.51%. The inhibition in [19] is -0.17%; in experiment [20], -0.46%.
As to `Cc1ccc(-c2cc3c(NC(=O)C4CC4)ncnc3o2)cc1`, the inhibition in experiment [1] was 7.2%; in [2] it was 1.77%; in [3], 3.33%; in experiment [4] it was 2.47%; in experiment [5], 4.56%; in experiment [6] it was 1.56%. Further, the inhibition came to 6.36% in experiment [7]; 1.94% in experiment [8]; 5.77% in [9]; 1.3% in experiment [10]; 3.45% in experiment [11]; 0.53% in [12]. In addition, the inhibition was 0.26% in experiment [13]; 3.62% in [14]; 9.89% in experiment [15]; 4.46% in experiment [16]; 1.83% in [17]; 0.73% in [18]. Also, the inhibition in experiment [19] is 1.91%; in experiment [20], 0.35%.
In the case of `CC1=C(C(=O)Nc2ccc3[nH]ncc3c2)C(c2ccc(F)cc2)N=C(c2ccc(C(F)(F)F)nc2)N1` (stereo not given), the inhibition in experiment [1] was 1.71%; in experiment [2], 0.35%; in [3], 2.44%; in [4] it was 2.15%; in experiment [5] it was 5.11%; in [6], 2.55%. The inhibition in experiment [7] is 4.82%; in experiment [8], 0.9%; in [9], 3.32%; in experiment [10] it was -1.01%; in [11] it was 2.79%; in experiment [12], -0.13%. For the same compound, the inhibition in [13] is -0.98%; in experiment [14], 0.36%; in experiment [15], 1.77%; in experiment [16] it was 1.74%; in experiment [17], -0.23%; in experiment [18] it was 0.3%. In addition, the figures for the inhibition in experiment [19] and in [20] were -0.09% and 0.44%, respectively.
Take `NC(=O)c1ccc2c(-c3ccnc(NCCCO)n3)c(-c3ccc(F)cc3)nn2c1`: the inhibition in experiment [1] was 21.9%; in experiment [2] it was 1.93%; in experiment [3] it was 2.67%; in experiment [4] it was 6.11%; in experiment [5], 6.85%; in experiment [6], 4.56%. In addition, the inhibition came out at 13.4% in [7]; 3.16% in experiment [8]; 7.35% in experiment [9]; 1.93% in experiment [10]; 1.98% in [11]; 0.06% in [12]. The inhibition in experiment [13] was -1.12%; in experiment [14], 6.92%; in experiment [15], 7.38%; in experiment [16], 5.28%; in experiment [17], 2.16%; in experiment [18], 1.1%. Besides, the inhibition was 0.82% in experiment [19] and -0.18% in experiment [20].
As for `O=C(O[C@H]1CN[C@H](C#Cc2cc3ncnc(Nc4ccc(OCc5cccc(F)c5)c(Cl)c4)c3s2)C1)N1CCOCC1`, the inhibition is 10.1% in experiment [1]; 1.79% in experiment [2]; 0.94% in experiment [3]; 3.76% in experiment [4]; 4.67% in experiment [5]; 4.6% in experiment [6]. Also, the inhibition was 11.4% in experiment [7]; 5.13% in experiment [8]; 13.2% in experiment [9]; 6.4% in [10]; -1.51% in experiment [11]; 0.31% in experiment [12]. Besides, the inhibition in [13] is 0.78%; in experiment [14] it was 6.72%; in [15], 7.76%; in experiment [16] it was 7.04%; in experiment [17] it was 9.85%; in experiment [18] it was 0.79%. In addition, the results for the inhibition in experiment [19] and in [20] were 0.58% and -0.36%, respectively.
Take `CS(=O)(=O)Nc1ccc(-c2ccc3c(NC(=O)C4CC4)n[nH]c3c2)cc1`: the inhibition in experiment [1] was determined as 0.81%; in experiment [2], 2.19%; in [3] it was 2.82%; in experiment [4] it was 2.17%; in [5], 3.47%; in experiment [6], 2.36%. For the same compound, the inhibition in experiment [7] was 2.11%; in experiment [8] it was 1.69%; in [9], 1.32%; in experiment [10] it was -0.79%; in [11], 0.66%; in experiment [12] it was 0.49%. In addition, the inhibition in experiment [13] was -0.44%; in experiment [14], 1.67%; in experiment [15], 5.46%; in experiment [16], 3.59%; in experiment [17], -0.4%; in [18], 0.94%. The inhibition turned out to be 2% in experiment [19] and 0.44% in experiment [20].
